Inconclusive results are not listed. Entries that show only a call come without a potency. Some structures have more than one record in an assay (separate samples or runs), and their calls can disagree. Activity calls are given as the source filed them. Calls follow the shape of the dose curve; as a rule, active = well fitted curve in the direction sought with a large enough effect in the repeat runs; inconclusive = weak or mixed curves; inactive = no such curve, though single readings can be large; an effect the other way counts as inactive or inconclusive.
Tested on: not listed separately
Assay: Caspase-3/7 induction in HepG2 cells by small molecules, qHTS cell viability counter screen (AID 1346981); also: nearly all actives have a fitted effect of over 30% in size
Conditions: CellTiter-Fluor fluorescence, 17 h; series mostly up to 92.4 µM
Method in brief: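 After a 5-hr attachment period at 37 C and 5% CO2, wild-type HepG2 cells received compounds in DMSO. Sixteen hours later CellTiter-Fluor was dispensed and the fluorescent signal quantified after a further hour.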

Compound | Potency
CCOC(=O)C(Cl)Cc1cc(-n2nc(C)n(C(F)F)c2=O)c(F)cc1Cl (configuration not stated) | inactive
C[C@H](CN1CCOCC1)C(C(=O)N1CCCC1)(c1ccccc1)c1ccccc1 | inactive
O=C(Cl)C(Cl)Cl | inactive
Cc1ccc(S(=O)(=O)N[C@@H](CCCCN)C(=O)CCl)cc1 | inactive
NC(=O)OCCCc1ccccc1 | inactive
C[C@@H](N)[C@@H](O)c1ccccc1 | inactive
CCC(CC)(CNC(=O)CCCO)c1cccc(OC)c1 | inactive
CCOC(=O)c1ncn2c1CN(C)C(=O)c1c(I)cccc1-2 | inactive
COc1cccc([C@@]2(O)CCCC[C@@H]2CN(C)C)c1 | inactive
CC(=NC#N)N(C)Cc1ccc(Cl)nc1 | inactive
COc1cc(CC(C)N)cc(OC)c1OC (configuration not stated) | inactive
ClC1=C(Cl)C2(Cl)C(CBr)CC1(Cl)C2(Cl)Cl (configuration not stated) | inactive
CCCOC(=O)Cc1ccc(OCC(=O)N(CC)CC)c(OC)c1 | inactive
Cl/C=C/CCl | inactive
C[C@H](N)C(=O)c1ccccc1 | inactive
CCOP(=S)(OCC)Oc1ccc(Cl)cc1Cl | inactive
CCC(C)C(C)(COC(N)=O)COC(N)=O (configuration not stated) | inactive
COC[C@@H](NC(C)=O)C(=O)NCc1ccccc1 | inactive
BrCc1ccc(Br)cc1 | inactive
CCCCCCCCSC(=O)Oc1cc(Cl)nnc1-c1ccccc1 | inactive
CN1C(=O)COc2c(C(=O)NC3CN4CCC3CC4)cc(Cl)cc21 (configuration not stated) | inactive
COC1=CC(=O)O[C@@H](/C=C/c2ccccc2)C1 | inactive
C=CCC1(C(C)CC)C(=O)NC(=O)NC1=O (configuration not stated) | inactive
O=C(Cl)c1ccccc1 | inactive
CNC(=O)Oc1cc(C)c(N(C)C)c(C)c1 | inactive
N[C@@H](Cc1ccc(Oc2cc(I)c(O)c(I)c2)c(I)c1)C(=O)O | inactive
C=C1CC[C@@]2(O)[C@H]3Cc4ccc(O)c5c4[C@@]2(CCN3CC2CC2)[C@H]1O5 | inactive
NC1(c2ccccc2)CCCCC1 | inactive
Cn1c(CCCC(=O)O)nc2cc(N(CCCl)CCCl)ccc21 | inactive
CS(=O)(=O)Cl | inactive

Biological target: Nuclear receptor subfamily 1 group I member 2 (Homo sapiens) (UniProt O75469)
Sequence (O75469 whole entry, looked up): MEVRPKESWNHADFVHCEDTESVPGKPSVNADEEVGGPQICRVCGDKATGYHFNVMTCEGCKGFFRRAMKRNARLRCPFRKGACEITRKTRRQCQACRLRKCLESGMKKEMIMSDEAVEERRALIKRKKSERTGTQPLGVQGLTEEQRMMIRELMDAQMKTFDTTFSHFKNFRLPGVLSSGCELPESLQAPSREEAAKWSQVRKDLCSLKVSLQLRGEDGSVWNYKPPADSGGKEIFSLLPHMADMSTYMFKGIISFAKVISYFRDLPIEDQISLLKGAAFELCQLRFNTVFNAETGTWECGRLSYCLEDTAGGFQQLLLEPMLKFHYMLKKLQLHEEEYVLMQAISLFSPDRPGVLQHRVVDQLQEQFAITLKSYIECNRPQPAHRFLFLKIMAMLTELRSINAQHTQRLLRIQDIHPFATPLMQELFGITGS
Assay: Human pregnane X receptor (PXR) small molecule agonists, qHTS assay (AID 1346982); also: nearly all actives have a fitted effect of over 35% in size; also: potency is read from the fitted curve at half-maximal effect
Conditions: PXR-Luc HepG2, CYP3A4 luciferase reporter, 24 h; series mostly up to 92.4 µM
Method in brief: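 Tox21 qHTS; PXR-Luc HepG2; compounds pinned from DMSO; 24 hr, 37 C; ONE-Glo luciferase detection, 30 min room temperature.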

Compound | Potency
CCOC(=O)C(Cl)Cc1cc(-n2nc(C)n(C(F)F)c2=O)c(F)cc1Cl (configuration not stated) | inactive
O=C(Cl)C(Cl)Cl | inactive
Cc1ccc(S(=O)(=O)N[C@@H](CCCCN)C(=O)CCl)cc1 | inactive
NC(=O)OCCCc1ccccc1 | inactive
Cn1c(N)nc2c3cccnc3ccc21 | 51.8 µM (active)
C[C@@H](N)[C@@H](O)c1ccccc1 | inactive
CCC(CC)(CNC(=O)CCCO)c1cccc(OC)c1 | inactive
CCOC(=O)c1ncn2c1CN(C)C(=O)c1c(I)cccc1-2 | inactive
COc1cccc([C@@]2(O)CCCC[C@@H]2CN(C)C)c1 | inactive
CCC(C(N)=O)N1CCCC1=O (configuration not stated) | inactive
CC(=NC#N)N(C)Cc1ccc(Cl)nc1 | inactive
COc1cc(CC(C)N)cc(OC)c1OC (configuration not stated) | inactive
ClC1=C(Cl)C2(Cl)C(CBr)CC1(Cl)C2(Cl)Cl (configuration not stated) | 48.6 µM (active) and inactive
CCCOC(=O)Cc1ccc(OCC(=O)N(CC)CC)c(OC)c1 | 15 µM (active)
Cl/C=C/CCl | inactive
OCC(Cl)CCl (configuration not stated) | inactive

Compound | Potency
C[C@H](N)C(=O)c1ccccc1 | inactive
CCOP(=S)(OCC)Oc1ccc(Cl)cc1Cl | inactive
CCC(C)C(C)(COC(N)=O)COC(N)=O (configuration not stated) | inactive
COC[C@@H](NC(C)=O)C(=O)NCc1ccccc1 | inactive
BrCc1ccc(Br)cc1 | inactive
CN1C(=O)COc2c(C(=O)NC3CN4CCC3CC4)cc(Cl)cc21 (configuration not stated) | inactive
COC1=CC(=O)O[C@@H](/C=C/c2ccccc2)C1 | 24.7 µM (active)
C=CCC1(C(C)CC)C(=O)NC(=O)NC1=O (configuration not stated) | inactive
O=C(Cl)c1ccccc1 | inactive
CNC(=O)Oc1cc(C)c(N(C)C)c(C)c1 | 30.6 µM (active)
C=C(Cl)CSC(=S)N(CC)CC | inactive
C=C1CC[C@@]2(O)[C@H]3Cc4ccc(O)c5c4[C@@]2(CCN3CC2CC2)[C@H]1O5 | inactive
NC1(c2ccccc2)CCCCC1 | inactive
Cn1c(CCCC(=O)O)nc2cc(N(CCCl)CCCl)ccc21 | inactive
CS(=O)(=O)Cl | inactive
Nc1c(Cl)c(F)nc(OCC(=O)O)c1Cl | inactive

Reference: PubChem BioAssay (Tox21)
